Shown are actives, neighbours in structure and some others; about 1.2% of the full set was active somewhere.
Mito fusion yeast: mitochondrial division inhibition or fusion activation | S. cerevisiae fusion-defective mutant growth rescue, CellTiterGlo 48 h | Potency, µM (series often up to 46.1 µM), for inactives: at the highest dose growth rescue (activation), hits mostly activators | hit rate 0.23% among 320,000 | AID 485298; also: % of control where 0% means no effect; nearly all actives have a fitted effect of over 45% in size
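Luminescent cell viability in 1536-well qHTS format served as the measure of rescued growth in ts fusion-mutant S. cerevisiae cultured on non-fermentable YPEG for 48 hours at 37C.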
B2AR arrestin: recruits beta-arrestin to the human beta2-adrenergic receptor | hit rate 0.02% among 330,000 | AID 492947 | beta-arrestin recruitment to beta2AR, cell-based reporter | P07550 | Potency, µM (top dose mostly 46.1 µM), for inactives: at the highest dose activation, most hits filed as activators;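 also: 0% = DMSO controls and full agonism = EC100 isoproterenol or metaproterenol; nearly all actives have a fitted effect of over 65% in size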
BRCA1 expr up: activators of BRCA1 expression; MCF7-BRCA1-FFLuc reporter, luminescence, 48 h; response scale: scaled: vehicle 0%, 10 µM genistein 100%; Potency, µM (titrated, usually from 46.1 µM), inactives show at the top dose activation, actives largely listed as activators; hit rate 1.1% among 380,000; also: nearly all actives have a fitted effect of over 80% in size
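48 h compound treatment of MCF7-BRCA1-FFLuc cells (phenol-red free MEM, 37 °C), then 15 min with luciferase substrate and luminescence imaging.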
ERG-DNA inh: blocks human ERG Ets domain binding to DNA. P11308. fluorescence polarization, His-ERG Ets domain / labelled DNA. Potency, µM (series often up to 76.9 µM), inactives show top-dose FP activity, negative = inhibition, actives largely listed as inhibitors. hit rate 0.028% among 370,000; active = well fitted inhibition curve with a large enough effect in the polarisation, with a control signal flat; inconclusive = small, poorly fitted or top-dose-only effect, or effect the other way, or a change in a side signal; inactive = no such curve, though single readings can be large or run the other way; the % refers to the polarisation;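 also: polarization taken with two DNA probes labelled with fluorescein and Texas red; % of control where 0% means no effect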
Target sequence (P11308 whole entry, looked up, the tested form may be a part): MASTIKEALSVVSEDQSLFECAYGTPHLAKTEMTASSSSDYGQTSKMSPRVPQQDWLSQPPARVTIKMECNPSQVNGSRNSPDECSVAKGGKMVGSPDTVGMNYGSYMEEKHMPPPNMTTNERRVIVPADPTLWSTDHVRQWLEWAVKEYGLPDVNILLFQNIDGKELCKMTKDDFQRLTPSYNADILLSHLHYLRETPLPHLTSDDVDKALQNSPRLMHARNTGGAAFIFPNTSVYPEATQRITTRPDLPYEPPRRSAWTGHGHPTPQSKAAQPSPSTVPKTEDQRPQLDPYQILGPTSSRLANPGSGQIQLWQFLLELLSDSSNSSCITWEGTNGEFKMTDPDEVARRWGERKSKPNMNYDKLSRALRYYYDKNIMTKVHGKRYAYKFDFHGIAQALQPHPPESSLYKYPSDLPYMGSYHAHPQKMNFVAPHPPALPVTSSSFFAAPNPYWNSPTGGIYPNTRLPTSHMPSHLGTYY
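His-tagged ERG Ets domain (1 uM in the protein solution; 300mM KCl, 50mM Tris-HCl, 1mM EDTA, 1mM DTT, pH 7.5) received compound, then a probe mix of 5 nM fluorescein-DNA and 100nM Texas-615-DNA. Fluorescence polarization was read for both dyes.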
Starred values were filed as active, the others as inactive; ? = inconclusive; . = not tested or not shown; ! = a repeat was not active. Unless noted, calls follow the shape of the dose curve; as a rule, active = well fitted curve in the direction sought with a large enough effect; inconclusive = small, poorly fitted or top-dose-only effect, or another doubt; inactive = no such curve, though single readings can be large; an effect the other way counts as inactive or inconclusive. Potency is read from the fitted curve at half-maximal effect.

SMILES	Mito fusion yeast	B2AR arrestin	BRCA1 expr up	ERG-DNA inh
Cc1ccccc1-c1nnc(SCc2ccccc2F)o1	2%	0%	?	3%
c1ccc2oc(NC3=NCN(C4CCCCC4)CN3)nc2c1	6%	-1%	2.8µM*	14%
COc1c(C)cc(Br)cc1C(=O)Nc1cccc(NC(=O)c2ccco2)c1	20µM*	0%	-55%	-4%
CCOc1ccc(N2C(=O)c3ccccc3NC2(C)CC)cc1 (stereo not drawn)	-3%	0%	3.5µM*	10%
OCCn1c(SCCOc2ccccc2)nc2ccccc21	2%	0%	6%	.
CC1CCC(NC(=O)c2ccc3c(c2)OCO3)CC1 (stereo not drawn)	1%	-1%	-10%	2%
COc1cc(OC)c(NC(=O)CCCn2nc(C)c3sc4ccccc4c3c2=O)cc1Cl	.	.	.	0%
O=c1cc(-c2ccco2)oc2ccc(Cl)cc12	-1%	0%	68%	-3%
Cc1ccc(SCc2nc3ccccc3[nH]2)cc1	-4%	0%	3.5µM*	-14%
O=C(N/N=C/c1cccs1)c1[nH]ncc1Br	-1%	0%	3.2µM*	-10%
Cn1c2ccccc2c(=O)c2ccc(Cl)cc21	.	.	14µM*	.
O=C(Nc1ccc2c(c1)OCO2)OCc1ccccc1	2%	0%	2.2µM*	10%
COc1ccc(N=Nc2c(N)nn(C)c2N)cc1	.	.	2.5µM*	10%
CCOc1cccc(C2C=C(c3ccc4c(c3)OCO4)NC(c3ccccc3F)N2)c1O (stereo not drawn)	.	.	0%	.
Cc1cccc2c1N(Cc1ccccc1OCCC(C)C)C(=O)C2=O	.	.	.	8%
CNc1nnc(-c2cc3cc(Cl)ccc3oc2=O)s1	3%	0%	10µM*	1%
Fc1cc(Br)ccc1COc1ccc(-c2nnco2)cc1	1%	0%	6.3µM*	10%
COc1cccc2c1C(=O)c1c(O)c3c(c(O)c1C2=O)CC(O)(C(C)=O)CC3OC1CC(N(C)C)C(O)C(C)O1 (stereo not drawn)	.	.	-77%	1µM*
CC(C)N1CC(O)=C(c2nc3ccccc3[nH]2)C1=N	-3%	-2%	8.9µM*	-15%
c1ccc(-c2csc(NC3CCCCC3)n2)cc1	-11%	0%	2.8µM*	-1%
CCn1nc(C(=O)OCC(=O)Nc2nc(-c3ccc(OC)cc3)cs2)c2ccccc2c1=O	-8%	0%	6.3µM*	9%
COc1ccc(NC(=O)NCCC2=CCCCC2)cc1	-2%	0%	?	11%
COc1cccc(-c2nnc(NC(=O)c3ccc(Cl)s3)o2)c1	3.5µM*	-1%	-16%	11%
N#CCC(=O)N/N=C\c1cc(Br)ccc1OC/C=C/c1ccccc1	-1%	-1%	8.9µM*	22%
O=C(NCC1CC1)Nc1ccc(Cl)cc1	5%	0%	10µM*	-20%
SMILES	Mito fusion yeast	B2AR arrestin	BRCA1 expr up	ERG-DNA inh
Cc1ccc(C)c(NC(=O)CSc2ncc3c(n2)-c2cc(Cl)ccc2N(Cc2ccccc2F)S3(=O)=O)c1	.	.	-4%	-9%
O=C(c1cccs1)N1CCC(c2ccccc2)C1 (stereo not drawn)	-1%	0%	3.5µM*	5%
O=[N+]([O-])c1ccc(/C=N\N2CCN(c3ccc(Cl)cc3)CC2)cc1	3%	0%	-29%	0%
CCn1c(=O)c2cc(C(=O)N(CCCOC(C)C)Cc3ccco3)sc2c2ccccc21	.	.	-16%	2%
O=C(CSc1ccccn1)Nc1ccc2c(c1)OCCO2	2%	0%	11µM*	0%
Cn1c(=O)c2cc(S(=O)(=O)NC(Cc3ccccc3)C(=O)Nc3ccc(F)cc3)ccc2n(C)c1=O (stereo not drawn)	.	.	-21%	-2%
COc1ccc2c(c1)CCC/C2=N/OC(=O)c1ccccc1OC	4%	0%	14%	10%
COC(=O)c1sc(NC(=O)COc2ccccc2)nc1C	2%	0%	7.9µM*	-1%
Cc1ccc(OCCN2CCOCC2)cc1C	-1%	0%	93%	-2%
CC1=NN(C(N)=S)C(=O)C1N=Nc1ccc(O)cc1 (stereo not drawn)	-9%	0%	36%	-1%
COC1=C(OC)C(=O)C(CCCCCCCCCCO)=C(C)C1=O	1%	-1%	.	.
CCc1nnc(NC(=O)C2COc3ccccc3O2)s1 (stereo not drawn)	1%	0%	11µM*	12%
CCOC(=O)C1CCN(S(=O)(=O)c2cc(-c3onc(C)c3C)ccc2C)CC1	.	.	.	0%
O=C(CNCc1ccccc1Cl)Nc1ccc2c(c1)OCCO2	-14%	?	10µM*	8%
CCSc1nc(-c2ccc(OC)cc2)nc2c1Cc1c(CO)cnc(C)c1O2	.	.	.	-1%
Nc1c(C(=O)N/N=C/c2ccc(Cl)cc2)cnn1-c1ccccc1	-1%	0%	17%	-3%
c1ccc(-c2noc(CC3CCCCC3)n2)nc1	2%	0%	7.1µM*	7%
CCCc1ccc(S(=O)(=O)N2CCC(c3nnc(-c4cccc(C)c4)o3)CC2)cc1	.	.	.	2%
CSc1ccc(C(=O)c2[nH]c(=O)[nH]c2C)cc1	13µM*!	0%	27%	4%
COC(=O)c1ccc(NC(=O)c2nc(S(=O)(=O)Cc3ccccc3F)ncc2Cl)cc1	.	.	-51%	.
Cc1ccc(-c2cc3onc(-c4ccccc4)c3c(=O)n2C)cc1	1%	0%	?	-1%
C=C1C=C(C(F)F)n2ncc(C(=O)NCc3ccc(Cl)cc3Cl)c2N1	.	.	4%	.
Cc1ccc(Cc2nc(-c3ccccn3)no2)cc1	-3%	0%	2.2µM*	-3%
COc1ccc(NC(=O)/C=C/c2ccco2)cn1	3%	0%	0%	1%
O=c1oc2cc(Cl)ccc2n1CSc1nc2ccccc2s1	22%	-1%	7.9µM*	-4%
SMILES	Mito fusion yeast	B2AR arrestin	BRCA1 expr up	ERG-DNA inh
Nc1cc(OCc2ccccc2)ccc1OCc1ccccc1	.	.	11µM*	-6%
CCN(C(=O)CCS(=O)(=O)c1cc2[nH]c(=O)c(=O)[nH]c2cc1C)c1ccccc1	.	.	.	3%
O=C(NC1=NCCS1)c1cccc(OC(F)F)c1	?	-1%	2.8µM*	16%
COc1cccc(NC(=O)NCCC2=CCCCC2)c1	3%	0%	5µM*	-3%
CCN(C(=O)CSc1nnc(Nc2ccccc2)s1)C1CCS(=O)(=O)C1 (stereo not drawn)	-1%	0%	23%	-1%
Cc1cc(Cl)ccc1OC(C)C(=O)OCC(=O)Nc1ccc2[nH]c(=O)[nH]c2c1 (stereo not drawn)	3%	0%	-2%	1%
Cc1cc(/C=C2\SC(=S)NC2=O)c(C)n1C1CC1	-2%	0%	13µM*	2%
CCN(CC)CCNC(=O)Cn1nc(C)c2c(C)n(-c3ccccc3)nc2c1=O	.	.	.	5%
Clc1ccc(-c2csc(N3CCOCC3)n2)cc1	-10%	0%	7.1µM*	2%
CCOc1ccccc1N(CC)C(=O)Cn1ncc2c([nH]c3ccccc32)c1=O	.	.	.	3%
O=C(Nc1cccc(-c2nnc(-c3ccccc3)o2)c1)C1CC1	9%	0%	8.9µM*	-7%
CCOc1cc(/C=N/O)ccc1OCc1ccc([N+](=O)[O-])cc1	22%	-2%	9%	3%
O=C(CSc1nc2ccccc2o1)N1c2ccccc2Sc2ccccc21	13µM*	0%	-57%	2%

Source: PubChem
